From PubChem BioAssay AID1745849 (National Center for Advancing Translational Sciences (NCATS), 2022)
In all, about 2,100 compounds went through this assay and about 320 (15%) were called active. Another 52% or so got no clear call; they are omitted. Some of the results follow. Values without a mark were called inactive. Calls come from the whole dose curve; as a rule, active = well fitted cell-killing curve with a large enough effect; inconclusive = small, poorly fitted or top-dose-only effect, or effect the other way; inactive = flat fitted curve, though single readings scatter.

assay: Viability Counterscreen for CMV-Luciferase Assay of Inhibitors of ATXN expression; conditions: HEK-293 CMV-luciferase cells viability, protease fluorescence, 24 h; activity change, negative = cytotoxicity: at the top concentration; note: nearly all actives have a fitted effect of over 55% in size
Method in brief: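 Fluorescence from cleaved Gly-Phe-AFC (25 uM final, 30 min, ex 405/em 540 nm) reported viability, and the luciferase signal of the same CMV-reporter HEK-293 wells was read 5 min after SteadyGlo addition. Dosing lasted 24 hr.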
% is set by controls: 0 for no effect and ±100 for the full control effect; potency is the fitted concentration of half-maximal effect.

Row | Compound | activity change, negative = cytotoxicity | Potency
1 | Cc1ccc(C)c(CN2CCC(CNC(=O)Nc3ccc(C)c(C)c3)CC2)c1 | -10.6% [at 57.5 µM] | –
2 | CC(=NNC(=O)c1ccncc1)c1ccc(O)cc1O | 19.1% [at 57.5 µM] | –
3 | NNC(=O)c1sc2cc(C(F)(F)F)cnc2c1-c1cccs1 | -26.2% [at 57.5 µM] | –
4 | O=C(NC(Nc1ncc(S(=O)(=O)c2ccc([N+](=O)[O-])cc2)s1)(C(F)(F)F)C(F)(F)F)c1ccc(Cl)cc1 | – | 10 µM (active)
5 | O=C(/C=C/c1ccccc1)NC(=S)NNC(=O)c1cnccn1 | – | 10 µM (active)
6 | CCSc1nc2ccccc2n1C(=O)/C=C\c1ccc(OC)c(OC)c1 | – | 4.47 µM (active)
7 | OC1(c2ccc(Br)cc2)CCNCC1 | -7.05% | –
8 | Cc1cc(C(=O)CN2C(=O)c3ccccc3S2(=O)=O)c(C)n1CC1CCCO1 (configuration not stated) | 7.21% [at 57.5 µM] | –
9 | CCN(CC)C(=O)c1cccc(-c2csc(C(C)(O)c3cccc(F)c3)n2)c1 (configuration not stated) | -16% | –
10 | CCCCC(=O)OCC(=O)C1(O)Cc2c(O)c3c(c(O)c2C(OC2CC(NC(=O)C(F)(F)F)C(O)C(C)O2)C1)C(=O)c1c(OC)cccc1C3=O (configuration not stated) | – | 8.91 µM (active)
11 | CCOc1ccccc1NC(=O)CCCc1nc2ccccc2c(=O)[nH]1 | -24.3% | –
12 | CCn1c2ccccc2c2cc(NC(=O)COC(=O)c3cc(S(=O)(=O)N4CCCCC4)ccc3Cl)ccc21 | 12.4% | –
13 | CCOC(=O)c1ccc(NC(=O)c2nc[nH]c2C(=O)N[C@H](C)c2ccccc2)cc1 | 10.5% | –
14 | Cc1cc(SCC(=O)N/N=C/c2ccc(O)cc2O)nc2ccccc12 | – | 12.6 µM (active)
15 | O=C1CN(C(=O)c2c(F)cccc2F)C(c2ccc(F)cc2)c2cc(Br)ccc2N1 (configuration not stated) | -5.84% | –
16 | COc1ccccc1OCCN1CSC(=S)N(C)C1 | – | 11.2 µM (active)
17 | O=C(CC1NCCc2ccccc21)Nc1ccc(Cl)cc1 (configuration not stated) | -23.1% | –
18 | Cn1c(S(=O)(=O)c2ccc([N+](=O)[O-])cc2)nc(Br)c1Br | -1.8% | –
19 | Cc1cccc2c1-c1sc(C(=O)Nc3ccccc3N3CCN(C)CC3)cc1CO2 | – | 22.4 µM (active)
20 | CCOc1ccc(NCc2cccn2-c2nnc(N3CCC(C(=O)NCCCN4CC(C)CC(C)C4)CC3)s2)cc1 (configuration not stated) | -19.6% | –
21 | Cc1ccccc1C(=O)/C(C#N)=N/Nc1c(C)n(C)n(-c2ccccc2)c1=O | – | 10 µM (active)

Row | Compound | activity change, negative = cytotoxicity | Potency
22 | O=C(Nc1ccc(NC(=O)c2ccco2)cc1)c1ccc2c(c1)OCCO2 | -2.66% [at 57.5 µM] | –
23 | N#Cc1nc(COc2ccc(-c3ccccc3)cc2)oc1NCc1cccnc1 | -12.5% | –
24 | Cn1c(SCC(=O)Nc2cc(Cl)cc(Cl)c2)nnc1-c1ccc2nonc2c1 | -20.1% | –
25 | O=C(N/N=C\c1c(O)ccc2ccccc12)c1ccc(Cn2cccn2)o1 | 18.6% | –
26 | c1ccc(-c2cc3c(N4CCN(c5ccccc5)CC4)ncnc3s2)cc1 | -24.3% [at 57.5 µM] | –
27 | COC(=O)C(Cc1ccc(O)cc1)NC(=O)C(C)Oc1ccccc1 (configuration not stated) | -14.5% [at 57.5 µM] | –
28 | CCN(CC)c1ccc(/C=C/c2cccc[n+]2C)c(OC)c1 | – | 14.1 µM (active)
29 | S=C(Nc1cc(Cl)ccc1Oc1ccccc1)N1CCN(c2ccccn2)CC1 | – | 25.1 µM (active)
30 | CC1(C)Cc2c(c(-c3ccco3)nc3sc4c(NCCN5CCOCC5)ncnc4c23)CO1 | -20.2% [at 57.5 µM] | –
31 | O=C(Oc1c(CN2CCOCC2)cc(Cl)c2cccnc12)c1cccs1 | 6.23% [at 57.5 µM] | –
32 | CCOC(=O)N1CCN(Cc2cc(Cl)c3cccnc3c2O)CC1 | -27.9% | –
33 | Cc1cc(C)n(CC(O)Cn2c3ccc(Cl)cc3c3cc(Cl)ccc32)c(=O)n1 (configuration not stated) | -19.8% | –
34 | O=C1/C(=C\c2cc(Cl)c(O)c(Cl)c2)SC(=S)N1Cc1ccccc1 | 27.6% [at 57.5 µM] | –
35 | CCOC(=O)C1CCN(C(=O)c2c(C)oc3c2C(=O)c2ccccc2C3=O)CC1 | – | 15.8 µM (active)
36 | O=C(CC1Sc2ccccc2NC1=O)NNc1cccc(Cl)c1Cl (configuration not stated) | -5.55% | –
37 | Cc1ccc(-n2cccn2)c(CN2CCCC(C(=O)c3ccc4c(c3)OCO4)C2)c1 (configuration not stated) | -23.7% [at 57.5 µM] | –
38 | Cc1nc2ncnn2c(N2CCN(c3cccc(C(F)(F)F)c3)CC2)c1C | 5.69% | –
39 | COc1ccc(CC(N)c2csc(Nc3ccc(C(=O)c4ccccc4)cc3)n2)cc1 (configuration not stated) | -18.3% | –
40 | Cc1cc(=O)oc2c1c(C)nn2-c1cccc(Cl)c1 | 0.11% | –
41 | CCn1c(C)nc2cc(C(=O)N/N=C(\C)c3ccc(OC)cc3O)ccc21 | -17.6% [at 57.5 µM] | –
42 | O=C1C=C(Nc2ccccc2O)c2ccccc2C1=O | – | 20 µM (active)

Row | Compound | activity change, negative = cytotoxicity | Potency
43 | COc1ccc(CNCCC(c2ccc(OC(C)C)cc2)c2ccccc2OC)cc1 (configuration not stated) | -17% | –
44 | CCOC(=O)c1c(C)nn(-c2ccc(NC(=O)/C=C/C(=O)O)cc2)c1C | -16.6% [at 57.5 µM] | –
45 | COc1ccc(C)cc1NC(=O)CSc1ccc(-c2ccccn2)nn1 | – | 12.6 µM (active)
46 | COc1cc(C#Cc2c(-c3cncn3C)n(C)c3ccc(-c4cnc(N5CCOCC5)nc4)cc23)cc(OC)c1 | -23.6% | –
47 | COc1c(C)cccc1C(=O)Nc1ccc(N2CCN(C(=O)c3ccccc3C)CC2)cc1 | – | 31.6 µM (active)
48 | CCOc1ccc(/C=C/[N+](=O)[O-])c2ccccc12 | – | 20 µM (active)
49 | Cc1ccc2c(Cl)cc(Cl)c(O)c2n1 | -19.2% [at 57.5 µM] | –
50 | COc1cc2c(O)c3c(c(-c4ccc5c(c4)OCO5)c2cc1OC)C(=O)OC3 | 11.1% | –
51 | FC(F)(F)c1ccc(N2CCN(c3cc(-c4ccccc4)nc4ncnn34)CC2)nc1 | -18.5% | –
52 | Cc1ccc(NC(=O)COc2ccc(Br)cc2CO)cc1S(=O)(=O)N1CCOCC1 | -29.7% [at 57.5 µM] | –
53 | O=C(Nc1ccc(Cl)cc1)Nc1ccc(N2CCCC2)c(S(=O)(=O)Nc2ccccc2Cl)c1 | – | 7.94 µM (active)
54 | Cc1ccc(NC(=O)c2ccc(-c3nn(C)c(=O)c4ccccc34)cc2)cc1 | -10.4% [at 57.5 µM] | –
55 | COc1ccc(-c2csc(NC(=O)c3ccccc3NS(=O)(=O)c3ccc(F)c(F)c3)n2)cc1 | – | 2.24 µM (active)
56 | CCn1c(CCC(=O)Nc2nc3c(s2)CCCC3)nc2cc(S(=O)(=O)N(C)C)ccc21 | 11.6% | –
57 | CCn1c(C)cc(C(=O)COC(=O)c2ccccc2[N+](=O)[O-])c1C | -4.45% [at 57.5 µM] | –
58 | COc1ccc(CC(N)c2csc(NC(=O)c3cc(C(C)(C)C)nn3Cc3ccccc3)n2)cc1 (configuration not stated) | -4.75% | –
59 | Cc1ccc(S(=O)(=O)c2nc(NCc3ccc4c(c3)OCO4)sc2Cl)cc1 | -13.9% [at 57.5 µM] | –
60 | CCOC(=O)C1CCN(c2ncnc3c2cnn3-c2ccc(Cl)cc2)CC1 | 9.73% [at 57.5 µM] | –
61 | CCCC(=O)NC(c1ccc(OC)cc1)c1c(O)ccc2ccccc12 (configuration not stated) | – | 10 µM (active)
62 | O=C(c1ccoc1)N1CCN(c2cc(-c3ccco3)nc3cc(-c4ccccc4)nn23)CC1 | -18.2% [at 57.5 µM] | –
